Records with an inconclusive call do not appear. Calls of active or inactive are those of the source. Calls come from the whole dose curve; as a rule, active = well fitted inhibition curve with a large enough effect; inconclusive = small, poorly fitted or top-dose-only effect; inactive = flat fitted curve, though single readings scatter.
These molecules were tested against Lysine-specific demethylase 5B (Homo sapiens) (UniProt Q9UGL1) (assay: Optimization screen for KDM5B Histone Demethylases FDH coupled qHTS against the LOPAC library (AID 1347166)). Details: KDM5B demethylation, FDH-coupled NADH fluorescence (FDH is formaldehyde dehydrogenase); series mostly up to 57.5 µM.
Sequence of Lysine-specific demethylase 5B (Homo sapiens) (Q9UGL1 whole entry, looked up): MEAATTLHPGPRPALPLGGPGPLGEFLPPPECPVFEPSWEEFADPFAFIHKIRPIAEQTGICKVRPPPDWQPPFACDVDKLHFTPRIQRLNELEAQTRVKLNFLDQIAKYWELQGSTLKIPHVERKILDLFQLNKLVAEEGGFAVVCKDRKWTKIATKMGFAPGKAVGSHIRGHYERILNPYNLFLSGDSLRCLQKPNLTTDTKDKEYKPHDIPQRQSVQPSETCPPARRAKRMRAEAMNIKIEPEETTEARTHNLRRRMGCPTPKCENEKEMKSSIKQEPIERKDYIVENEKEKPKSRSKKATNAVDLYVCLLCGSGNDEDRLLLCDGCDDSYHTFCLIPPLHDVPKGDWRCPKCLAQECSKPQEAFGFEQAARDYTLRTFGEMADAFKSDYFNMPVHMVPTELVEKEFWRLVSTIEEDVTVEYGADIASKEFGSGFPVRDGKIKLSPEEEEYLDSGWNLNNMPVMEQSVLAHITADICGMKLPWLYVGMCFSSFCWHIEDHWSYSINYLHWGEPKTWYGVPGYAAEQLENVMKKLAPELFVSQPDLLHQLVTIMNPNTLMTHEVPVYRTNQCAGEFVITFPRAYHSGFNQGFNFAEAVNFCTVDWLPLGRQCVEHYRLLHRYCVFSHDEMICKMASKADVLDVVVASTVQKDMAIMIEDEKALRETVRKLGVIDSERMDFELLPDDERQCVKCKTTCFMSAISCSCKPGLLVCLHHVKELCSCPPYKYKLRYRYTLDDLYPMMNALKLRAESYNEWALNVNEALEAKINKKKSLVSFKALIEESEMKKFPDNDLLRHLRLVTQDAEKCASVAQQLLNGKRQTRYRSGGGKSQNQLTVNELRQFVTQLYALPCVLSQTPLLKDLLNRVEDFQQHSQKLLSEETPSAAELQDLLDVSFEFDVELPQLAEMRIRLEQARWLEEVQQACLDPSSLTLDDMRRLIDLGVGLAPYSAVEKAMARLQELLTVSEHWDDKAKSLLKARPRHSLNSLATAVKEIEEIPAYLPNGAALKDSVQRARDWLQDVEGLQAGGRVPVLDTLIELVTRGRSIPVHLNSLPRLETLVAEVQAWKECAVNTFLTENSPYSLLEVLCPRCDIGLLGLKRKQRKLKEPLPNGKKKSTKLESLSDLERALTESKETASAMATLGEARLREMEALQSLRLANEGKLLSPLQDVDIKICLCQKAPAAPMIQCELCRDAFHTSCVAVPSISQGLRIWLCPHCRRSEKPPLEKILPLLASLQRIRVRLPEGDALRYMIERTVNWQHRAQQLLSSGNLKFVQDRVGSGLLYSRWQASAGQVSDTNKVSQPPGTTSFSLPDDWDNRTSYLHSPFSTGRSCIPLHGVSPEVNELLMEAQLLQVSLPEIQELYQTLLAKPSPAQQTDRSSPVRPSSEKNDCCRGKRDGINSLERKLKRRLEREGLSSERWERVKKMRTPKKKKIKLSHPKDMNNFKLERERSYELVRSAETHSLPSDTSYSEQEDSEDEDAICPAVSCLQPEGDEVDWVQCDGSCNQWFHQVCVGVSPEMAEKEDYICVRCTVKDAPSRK
How it was run: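 KDM5BDeltaAP (200nM final) preincubated 10 min with compound, then 12.5uM H3K4Me3, 25uM a-ketoglutarate, ascorbate, Fe(II), NAD+ and FDH added; 50mM HEPES pH 7.5, 0.01% Tween-20. NADH fluorescence (340/450 nm) change over 30 min, room temperature.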

SMILES | outcome
Cc1ccc(O)c(N=Nc2ccccc2)n1 | inactive
CC(C)NC[C@H](O)COc1cccc2[nH]ccc12 | inactive
Nc1nc(Cl)nc2c1ncn2[C@@H]1O[C@H](CO)[C@@H](O)[C@H]1O | inactive
CC1OC1P(=O)(O)O (stereo unspecified) | inactive
O=S(=O)(c1cccc2c(I)cccc12)N1CCCNCC1 | inactive
CCCCCCCCCCCCCCCC(=O)OC(CC(=O)O)C[N+](C)(C)C (stereo unspecified) | inactive
OC[C@H]1O[C@@H](n2cnc3c(Nc4ccccc4)ncnc32)[C@H](O)[C@@H]1O | inactive
CC(COc1ccc(/C=C/c2ccccc2)cc1)[N+](C)(C)C (stereo unspecified) | inactive
NC(CCCP(=O)(O)O)C(=O)O (stereo unspecified) | inactive
N=C(N)SCCc1ccc(CCSC(=N)N)cc1 | inactive
Clc1ccc(N2CCN(Cc3c[nH]c4ncccc34)CC2)cc1 | inactive
O=P(O)(O)C(Cl)(Cl)P(=O)(O)O | inactive
NCCCCCCCCCCN | inactive
CO/N=C(\C(=O)N[C@@H]1C(=O)N2C(C(=O)O)=C(COC(C)=O)CS[C@H]12)c1csc(N)n1 | inactive
Cc1cc(NC2CCCCC2)nc(-n2nc(C)cc2C)n1 | inactive
COc1ccccc1N1CCN(CCN(C(=O)c2ccc(I)cc2)c2ccccn2)CC1 | inactive
CCCCN1CCC(n2c(=O)[nH]c3ccccc32)CC1 | inactive
CSc1ccccc1N1CCN(CCCCCC(=O)NC2CCCc3ccccc32)CC1 (stereo unspecified) | inactive
COc1cc2c(CCNC(C)=O)c[nH]c2cc1Cl | inactive
O=C(O)/C=C/C(O)c1ccc(Cl)cc1 (stereo unspecified) | inactive
CN(C)c1nc(N)c(C(=O)N=C(N)N)nc1Cl | inactive

Reference: PubChem BioAssay (NCATS)
